Mcl1 Noxa PPI – disrupts binding of human Mcl-1 to Noxa peptide; Q07820; TR-FRET Mcl-1/Noxa peptide binding, 2 h; inhibition, % at 21.7 µM; hit rate 1.5% among 220,000; AID 1022;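 active means compounds that cut the protein-peptide binding signal by more than 50% relative to plate controls in a single-dose test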;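 further: His-tagged Mcl-1 with rhodamine Noxa BH3 peptide and terbium anti-His antibody; 0% = Mcl-1 plus Noxa peptide wells and 100% = peptide-only wells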
eIF4E-4G inh – eIF4E/eIF4G interaction inhibition in translation initiation | P63073+Q04637 | TR-FRET eIF4E-eIF4GI(517-606) binding, 2 h | inhibition, % at 21.7 µM | hit rate 0.37% among 220,000 | AID 782;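 further: 0% = full FRET control wells and 100% = background wells lacking eIF4GI fragment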
Mcl1 Bid PPI – disrupts binding of human Mcl-1 to Bid peptide; Q07820; inhibition, % at 21.7 µM; TR-FRET Mcl-1/Bid-Dy647 peptide binding, 1536-well; hit rate 0.97% among 220,000; AID 1021;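 active means compounds that cut the binding signal by more than half at the single screening dose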;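 further: His-tagged Mcl-1 with europium anti-His antibody binding Bid BH3 peptide; 0% = Mcl-1 plus peptide wells and 100% = peptide-only wells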
14-3-3 Bad PPI – disrupts binding of bovine 14-3-3 zeta to phospho-Bad peptide. P63103. TR-FRET 14-3-3zeta/Dy647-pBad peptide displacement, 1 h. inhibition, % at 21.7 µM. hit rate 0.71% among 220,000. AID 781;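 active means inhibition above about 70%, limit read from the data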;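 further: 0% = full 14-3-3 plus peptide FRET controls and 100% = background without 14-3-3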
Target sequence (P63103 whole entry, looked up): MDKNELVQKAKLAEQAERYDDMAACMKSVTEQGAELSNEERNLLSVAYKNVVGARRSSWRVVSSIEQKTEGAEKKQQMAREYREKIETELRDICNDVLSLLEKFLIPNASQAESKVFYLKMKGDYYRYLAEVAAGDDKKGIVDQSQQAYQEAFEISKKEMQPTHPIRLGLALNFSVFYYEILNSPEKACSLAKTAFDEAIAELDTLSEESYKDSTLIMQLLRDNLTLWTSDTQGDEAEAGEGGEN
NCF1 inh – inhibitors of human p47phox binding | P14598 | p47phox/p22phox peptide binding, fluorescence polarization, 2 h | inhibition, % at 24.7 µM | hit rate 0.53% among 220,000 | AID 1274;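 further: 0% = p47phox with labelled peptide and 100% = labelled peptide alone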
Target sequence (P14598 whole entry, looked up): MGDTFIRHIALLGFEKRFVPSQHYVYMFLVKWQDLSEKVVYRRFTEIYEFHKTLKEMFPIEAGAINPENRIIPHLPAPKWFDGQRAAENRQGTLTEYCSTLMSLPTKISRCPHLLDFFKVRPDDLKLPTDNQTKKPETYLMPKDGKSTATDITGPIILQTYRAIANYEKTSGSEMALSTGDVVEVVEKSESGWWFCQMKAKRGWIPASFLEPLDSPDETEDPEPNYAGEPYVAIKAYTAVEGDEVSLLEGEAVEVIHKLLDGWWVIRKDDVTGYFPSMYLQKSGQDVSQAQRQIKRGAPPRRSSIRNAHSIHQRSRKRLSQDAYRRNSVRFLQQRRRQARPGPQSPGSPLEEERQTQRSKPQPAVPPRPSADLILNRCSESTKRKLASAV
Bim-Mcl-1 – disrupts Bim peptide binding to human Mcl-1 | Q07820 | hit rate 0.1% among 190,000 | Bead-based flow cytometry, Bim peptide-Mcl-1 binding | AID 1009 | inhibition, % at 10 µM; in the data active means inhibition above about 40%;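 further: 0% = no compound tracer wells and 100% = peptide blocker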
* hit, by the source's call; ! = not active in a repeat; [ ] = another dose, or the depositor's remark. An excerpt weighted towards active compounds, which were near 3.3% of everything screened.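 How the source made its calls, unless noted: active means inhibition above about 30% (limit read from the data); inactive means the rest.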

For CC(=O)Nc1cc(NC(C)=O)cc(-c2nc3ccccc3[nH]2)c1 the results were Mcl1 Noxa PPI 17, eIF4E-4G inh 0, Mcl1 Bid PPI 1, 14-3-3 Bad PPI -10, NCF1 inh 25 and Bim-Mcl-1 -1.
For O=C(NCC1CCCO1)c1cc([N+](=O)[O-])ccc1Cl (centres undefined) the results were Mcl1 Noxa PPI 9, eIF4E-4G inh 5, Mcl1 Bid PPI 94*, 14-3-3 Bad PPI -18, NCF1 inh -15 and Bim-Mcl-1 -1.
For CCOC(=O)c1c(-c2ccc(-c3ccccc3)cc2)csc1NC(=O)C1C2CCC(O2)C1C(=O)O (centres undefined) the results were Mcl1 Noxa PPI 56*, eIF4E-4G inh 12, Mcl1 Bid PPI 25, 14-3-3 Bad PPI 10, NCF1 inh -21 and Bim-Mcl-1 -6.
Screening O=C(NCc1nc2ccccc2[nH]1)C1CCCCC1 returned Mcl1 Noxa PPI 11, eIF4E-4G inh 3, Mcl1 Bid PPI -13, 14-3-3 Bad PPI -3, NCF1 inh 78* and Bim-Mcl-1 -3.
Screening OCCN=Cc1c(O)[nH]c2ccccc12 returned Mcl1 Noxa PPI 6, eIF4E-4G inh 3, Mcl1 Bid PPI -16, 14-3-3 Bad PPI -18, NCF1 inh -16 and Bim-Mcl-1 -2.
`CN1CCN(C(=O)CSc2nc(-c3cccs3)ccc2C#N)CC1` gave Mcl1 Noxa PPI 56*, eIF4E-4G inh 2, Mcl1 Bid PPI -9, 14-3-3 Bad PPI 1, NCF1 inh -34 and Bim-Mcl-1 -1.
Cc1ccc(S(=O)(=O)Nc2ccccc2C(=O)NCc2cccnc2)cc1 was read as Mcl1 Noxa PPI 66*, eIF4E-4G inh 2, Mcl1 Bid PPI 12, 14-3-3 Bad PPI 10, NCF1 inh 1 and Bim-Mcl-1 0.
Cc1ccc(S(=O)(=O)/N=C2/C=C(Sc3ncn[nH]3)C(=O)c3ccccc32)c(C)c1 was read as Mcl1 Noxa PPI 94*, eIF4E-4G inh 27, Mcl1 Bid PPI 26, 14-3-3 Bad PPI 66, NCF1 inh 37* and Bim-Mcl-1 11.
Screening O=C(CN1CCN(c2ccc(F)cc2)CC1)NCC1CCCO1 (centres undefined) returned Mcl1 Noxa PPI 7, eIF4E-4G inh 13, Mcl1 Bid PPI -79, 14-3-3 Bad PPI -10, NCF1 inh -6 and Bim-Mcl-1 -5.
Screening CC12CCC(C(=O)N3CCCCC3)([C@H](Br)C1=O)C2(C)C (some centres undefined) returned Mcl1 Noxa PPI -13, eIF4E-4G inh -8, Mcl1 Bid PPI -4, 14-3-3 Bad PPI -1 and NCF1 inh -8.
`CCn1c(N)c(C(=O)NCC2CCCO2)sc1=S` (centres undefined) gave Mcl1 Noxa PPI 5, eIF4E-4G inh 14, Mcl1 Bid PPI -21, 14-3-3 Bad PPI 10, NCF1 inh 2 and Bim-Mcl-1 -14.
O=c1nc2s/c(=C\c3ccco3)c(=O)n2nc1Cc1ccc(F)cc1 was read as Mcl1 Noxa PPI 65*, eIF4E-4G inh 7, Mcl1 Bid PPI -31, 14-3-3 Bad PPI -5, NCF1 inh -17 and Bim-Mcl-1 -2.
For COc1ccc(-c2cc(N)n(S(=O)(=O)c3ccc(F)cc3)n2)cc1OC the results were Mcl1 Noxa PPI 10, eIF4E-4G inh 2, Mcl1 Bid PPI -11, 14-3-3 Bad PPI 4, NCF1 inh -6 and Bim-Mcl-1 2.
`COc1ccccc1/C=C/CN1CC(C)OC(C)C1` (centres undefined) gave Mcl1 Noxa PPI -15, eIF4E-4G inh -6, Mcl1 Bid PPI 15, 14-3-3 Bad PPI 79*, NCF1 inh -8 and Bim-Mcl-1 -2.
Screening C/C(=N/NC(=O)c1cc(-c2cccc([N+](=O)[O-])c2)n[nH]1)c1ccc(Cl)cc1 returned Mcl1 Noxa PPI 64*, eIF4E-4G inh 14, Mcl1 Bid PPI 74*, 14-3-3 Bad PPI 77*[fluorescence artefact?], NCF1 inh 25 and Bim-Mcl-1 4.
For Cc1ccccc1CC1(CO)CCCN(C(=O)CCCN2CCCCC2=O)C1 (centres undefined) the results were Mcl1 Noxa PPI 13, eIF4E-4G inh -1, Mcl1 Bid PPI -30, 14-3-3 Bad PPI -12, NCF1 inh -12 and Bim-Mcl-1 1.
For Cc1c(C(=O)OCC(=O)N(C)C2CCS(=O)(=O)C2)oc2ccc(Br)cc12 (centres undefined) the results were Mcl1 Noxa PPI 10, eIF4E-4G inh 1, Mcl1 Bid PPI -13, 14-3-3 Bad PPI 2 and NCF1 inh 9.
Screening COCCCNCCCCOc1ccc(Br)cc1C returned Mcl1 Noxa PPI 21, eIF4E-4G inh 15, Mcl1 Bid PPI 4, 14-3-3 Bad PPI 6, NCF1 inh 41* and Bim-Mcl-1 -2.
Screening CCN(CC)CCNC(=O)/C(=C/c1cn(C)c2ccccc12)NC(=O)c1ccc(OC)c(OC)c1 returned Mcl1 Noxa PPI 3, eIF4E-4G inh 1, Mcl1 Bid PPI 95*, 14-3-3 Bad PPI -7 and NCF1 inh -12.
`C#CCOCCOCCOCCNc1nc(N2CCOCC2)nc(N2CCN(C(=O)Cn3cc(CCCN=C(N)N)nn3)CC2)n1` gave Mcl1 Noxa PPI 17, eIF4E-4G inh 3, Mcl1 Bid PPI 8, 14-3-3 Bad PPI 20, NCF1 inh -1 and Bim-Mcl-1 0.
For O=C(O)c1ccc(-n2cccc2/C=C2/NC(=O)N(c3ccccc3)C2=O)cc1 the results were Mcl1 Noxa PPI 72*, eIF4E-4G inh 26, Mcl1 Bid PPI -34, 14-3-3 Bad PPI 65 and NCF1 inh -30.
For O=C(Cc1cccs1)Nc1nc2c(ccc3ccccc32)s1 the results were Mcl1 Noxa PPI 10, eIF4E-4G inh 5, Mcl1 Bid PPI -11, 14-3-3 Bad PPI 13, NCF1 inh -21 and Bim-Mcl-1 -3.
Screening O=C(OCn1nnc2ccccc2c1=O)C1CCCCC1 returned Mcl1 Noxa PPI 54*, eIF4E-4G inh 7, Mcl1 Bid PPI -17, 14-3-3 Bad PPI -1, NCF1 inh -4 and Bim-Mcl-1 0.
O=C(Nc1ccc2oc(-c3cccnc3)nc2c1)c1ccc(Br)o1 was read as Mcl1 Noxa PPI 23, eIF4E-4G inh -47, Mcl1 Bid PPI 52*, 14-3-3 Bad PPI 67, NCF1 inh -50 and Bim-Mcl-1 0.
Cn1c(-c2cc3c(C(F)(F)F)nn(C)c3s2)n[nH]c1=S was read as Mcl1 Noxa PPI 6, eIF4E-4G inh 19, Mcl1 Bid PPI 10, 14-3-3 Bad PPI -20, NCF1 inh -12 and Bim-Mcl-1 -4.
Cc1cccc(NC2=C(NC(=O)c3ccccc3)C(=O)c3ccccc3C2=O)c1 was read as Mcl1 Noxa PPI 94*, eIF4E-4G inh -3, Mcl1 Bid PPI -1, 14-3-3 Bad PPI 8, NCF1 inh 11 and Bim-Mcl-1 -4.
For Cc1cc(C2=NNC(=NCCc3ccccc3)SC2)c(C)n1-c1c(C)n(C)n(-c2ccccc2)c1=O the results were Mcl1 Noxa PPI 8, eIF4E-4G inh -11, Mcl1 Bid PPI -141, 14-3-3 Bad PPI 8 and NCF1 inh -39.
Screening CSCCC(NC(=O)c1ccccc1)C(=O)N/N=C(\C)c1ccccc1 (centres undefined) returned Mcl1 Noxa PPI 15, eIF4E-4G inh 2, Mcl1 Bid PPI -27, 14-3-3 Bad PPI -5, NCF1 inh -3 and Bim-Mcl-1 -5.
